# Most compounds without a hit are left out; they make up all but 1.3% or so of the library.
# MCL1-BIM inh: inhibitors of MCL1 binding to BIM-BH3, primary screen, biochemical, fluorescence polarization | GST-MCL1 / FITC-Bim-BH3 fluorescence polarization | inhibition, % at 10.9 µM | 320,000 compounds, 0.68% hits | AID 2057, 2009;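 active = inhibition above the mean inhibition of all tested compounds plus 3 SD, set per campaign, cut at about 40% in these data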;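 also: 0% = DMSO wells and 100% = unlabeled Bim-BH3 peptide control; higher means more loss of mP so more displacement of Bim peptide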
# Keap1-Nrf2 PPI: Keap1-Nrf2 protein-protein interaction inhibitors, primary screen, biochemical, fluorescence polarization, single point. AID 504523, 2011. Keap1 Kelch-Nrf2 peptide fluorescence polarization, 1536-well. 340,000 compounds, 0.15% hits. inhibition, % at 9.4 µM; in the data active = inhibition above about 12%; inconclusive = no clear call, values can overlap the other calls; inactive = below about 7.3%;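 also: human Keap1 Kelch domain with fluorescein labeled Nrf2 9mer peptide probe; 0% = neutral control wells and 100% = peptide positive control; higher means more block of Keap1 binding to Nrf2 peptide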
# BCLXL inh: inhibitors of human Bcl-xL, primary screen, biochemical, fluorescence polarization, HTS. inhibition, % at 10.9 µM. AID 2129, 2009. Bcl-2-like protein 1 (Homo sapiens), Q07817. 320,000 compounds, 0.7% hits. GST-Bcl-xL / FITC-Bim BH3 peptide fluorescence polarization;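 active = inhibition above the mean of all tested compounds plus 3 SD, cutoff set per campaign, cut at about 30% in these data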;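 also: 0% = DMSO wells and 100% = unlabeled Bim-BH3 peptide competitor; inhibitors lower millipolarization by displacing the labeled peptide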
# Target sequence (Q07817 whole entry, looked up): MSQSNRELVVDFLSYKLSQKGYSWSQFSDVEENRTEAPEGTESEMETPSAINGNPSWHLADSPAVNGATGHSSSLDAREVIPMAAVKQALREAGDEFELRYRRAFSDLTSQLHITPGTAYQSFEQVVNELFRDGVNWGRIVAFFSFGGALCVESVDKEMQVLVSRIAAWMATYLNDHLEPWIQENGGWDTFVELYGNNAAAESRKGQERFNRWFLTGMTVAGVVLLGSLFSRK
# GLD-1 RNA inh: GLD-1/TGE RNA complex disruptors, primary screen, biochemical, fluorescence polarization; 320,000 compounds, 0.44% hits; inhibition, % at 5.96 µM; purified GLD-1 + fluorescein TGE RNA; Female germline-specific tumor suppressor gld-1 (Caenorhabditis elegans), Q17339;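 active = percent inhibition above a per-plate cutoff, the plate mean of test compounds plus 3 SD, cut at about 30% in these data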;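 also: 0% = DMSO wells with GLD-1 and probe and 100% = wells lacking GLD-1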
# Target sequence (Q17339 whole entry, looked up): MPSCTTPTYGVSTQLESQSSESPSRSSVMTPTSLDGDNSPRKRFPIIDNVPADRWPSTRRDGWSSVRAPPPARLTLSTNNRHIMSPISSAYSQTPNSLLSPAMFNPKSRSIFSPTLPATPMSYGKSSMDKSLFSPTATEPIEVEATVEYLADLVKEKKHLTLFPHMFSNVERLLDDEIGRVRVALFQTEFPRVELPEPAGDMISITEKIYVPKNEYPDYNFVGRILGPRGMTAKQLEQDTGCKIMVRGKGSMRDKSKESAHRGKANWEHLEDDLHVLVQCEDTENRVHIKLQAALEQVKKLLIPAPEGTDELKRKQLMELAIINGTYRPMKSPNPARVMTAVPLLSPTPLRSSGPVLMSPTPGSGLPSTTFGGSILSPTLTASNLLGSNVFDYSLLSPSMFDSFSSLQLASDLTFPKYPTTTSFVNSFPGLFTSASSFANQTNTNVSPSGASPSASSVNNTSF
# eLon inh: inhibitors of E. coli Lon protease, primary screen, biochemical, fluorescence polarization; P0A9M0; purified E. coli Lon protease; inhibition, % at 7.94 µM; 360,000 compounds, 0.42% hits; in the data active = inhibition above about 13%, passing the limit was not always enough;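 also: 0% = enzyme with probe and DMSO and 100% = no enzyme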
# LANA DNA inh: inhibitors of KSHV C-LANA binding to DNA, primary screen, biochemical, fluorescence polarization, FAM-LBS DNA, MBP-C-LANA, single point. Kaposi's sarcoma herpesvirus LANA C-terminal domain (residues 932-1162) DNA binding. inhibition, % at 9 µM. 340,000 compounds, 0.078% hits;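 active = highest replicate inhibition at or above 60% at 9 µM, even if other replicates fall short; inactive = all replicates below 60% inhibition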;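 also: 0% = neutral control wells and 100% = 4 µM acridine orange control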
# Bcl-xL conf: Bcl-xL inhibitors blocking Bim BH3 binding, confirmation, counter-screen for MCL1 inhibitor project, biochemical, fluorescence polarization. shares compounds with MCL1-BIM inh. GST-Bcl-xL / FITC-Bim BH3 peptide FP binding. inhibition, % at 10.9 µM. 1,700 compounds, 54% hits. AID 2166, 2009;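 active = inhibition above a cutoff equal to the mean inhibition of all tested compounds plus 3 SD, cut at about 30% in these data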;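 also: 0% = DMSO wells and 100% = unlabeled Bim BH3 control peptide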
# MCL1 inh confirm: inhibitors of MCL1 binding to BIM-BH3, confirmation, biochemical, fluorescence polarization, triplicate | 1,700 compounds, 61% hits | GST-MCL1 / FITC-Bim-BH3 fluorescence polarization | AID 2168, 2009 | inhibition, % at 10.9 µM | shares compounds with MCL1-BIM inh;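 active = inhibition above the average of all tested compounds plus 3 SD, cut at about 40% in these data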;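 also: 0% = DMSO wells and 100% = unlabeled Bim-BH3 control peptide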
# * hit, by the source's call; i = inactive; u = inconclusive; x = no result given; + = active, no number; ! = not confirmed by another sample.
SMILES,MCL1-BIM inh,Keap1-Nrf2 PPI,BCLXL inh,GLD-1 RNA inh,eLon inh,LANA DNA inh,others
O=C1NC(=O)C(=Cc2cc3c(cc2[N+](=O)[O-])OCO3)C(=O)N1,18.8,3.2,32.5*,12.6,4.1,0.1,
O=C1NC(=S)NC(=O)C1=Cc1ccc(Br)s1,46.2*,1.2,15.4,-12.9,-34.3,15.2,Bcl-xL conf=19.9;MCL1 inh confirm=53.2*
CCCN1CCc2cc(O)cc3c2[C@H]1Cc1ccc(O)c(O)c1-3,36.8,-4.5,32.2*,1.0,-3.0,-1.7,
O=[N+]([O-])c1ccc(NCc2ccc(Cl)cc2)c2ccncc12,0.8,-0.9,5.6,1.0,-5.2,-2.6,
COCCNC(=O)c1ccc(N2CC3CC(C2)c2cccc(=O)n2C3)c([N+](=O)[O-])c1 (configuration not stated),10.9,-3.2,10.5,-10.1,-1.7,0.2,
Cc1ccccc1N1C(=O)/C(=C/c2ccco2)C(=O)NC1=S,97.7*,x,96.8*,6.5,x,x,Bcl-xL conf=97.0*;MCL1 inh confirm=98.9*
O=C1NC(=O)C(=C/C=C/c2coc3ccc(Br)cc3c2=O)C(=O)N1,74.0*,x,85.6*,10.8,x,x,Bcl-xL conf=91.8*;MCL1 inh confirm=111.0*
CN1CCN(c2ncnc3c2cnn3C)CC1,29.9,-2.5,39.0*,11.2,1.7,1.5,
O=C(CCC(=O)N1CC2C[C@@H](C1)Cn1c2cccc1=O)NCCc1ccccc1,5.2,-4.3,4.0,1.6,-6.9,-0.2,
C=CCn1c(O)c(C(CC)=Nc2ccc(N(C)C)cc2)c(=O)[nH]c1=O,45.3*,-3.9,29.1,21.8,9.2,-1.8,Bcl-xL conf=18.0;MCL1 inh confirm=9.6
O=C(CCN1CCCCC1)Nc1ccc(Br)cc1C(=O)c1ccccc1,9.1,-0.2,11.0,0.7,-9.2,0.5,
CCN1CCC2(CCNC2)C1 (configuration not stated),6.8,3.9,3.0,2.6,5.5,1.8,
CN(C)[C@@H]1C(=O)C(C(N)=O)=C(O)[C@@]2(O)C(=O)C3=C(O)c4c(O)cccc4[C@@](C)(O)[C@H]3C[C@@H]12,90.0*,x,43.1*,14.5,x,x,
N/C(=N\N=C/c1ccc(-c2ccc(O)c(C(=O)O)c2)o1)N[N+](=O)[O-],79.5*,-5.1,23.3,-4.7,4.2,58.7,Bcl-xL conf=29.4;MCL1 inh confirm=81.5*
NN=C1C(Cl)=C(Cl)C(Cl)=C1Cl,x,x,x,x,-14.1,x,
CC(C(=O)Nc1ccc(Br)cc1C(=O)c1ccccc1)N1CCCCC1 (configuration not stated),5.3,-0.5,6.5,2.4,24.4*,-0.6,
CC1=CC(=O)OC2CC3OC4C[C@@H](C)C5OC6CC7O[C@]8(C)C/C=C\C9OC%10CC%11OC(CC(C)CO)CC(O)[C@]%11(C)OC%10CC9OC8C[C@]7(C)O[C@]6(C)CCC5OC4C[C@]3(C)OC12 (some centres not stated),-1.4,2.7,-2.5,-2.4,-1.0,-2.0,
CN1C(=O)NC(=O)/C(=C/c2ccc([N+](=O)[O-])s2)C1=O,18.4,1.4,14.5,10.7,-26.1,4.9,
CC/C(=C\C=C\[C@@H]1C=C[C@@H]2CCC[C@H]2[C@@H]1C(=O)c1ccc[nH]1)[C@@H]1O[C@@H]([C@@H](C)C(=O)O)CC[C@@H]1C,31.9,x,34.5*,13.6,x,x,
Cc1ccc(N2C(=O)NC(=O)/C(=C\c3cccn3C(C)(C)C)C2=O)cc1,-21.3,-6.8,-6.6,-11.6,-13.9,1.5,
O=C1NC(=O)N(c2ccccc2)C(=O)/C1=C\c1ccc([N+](=O)[O-])o1,41.8*,x,35.9*,12.2,x,x,
CN1C(C(=O)N2CCC3(CC2)OCCO3)=CC(c2ccc(F)cc2)=NS1(=O)=O,-0.6,-0.4,5.7,0.9,-3.9,-0.6,
CCCOC(=O)c1ccccc1C(=O)OCCC,-0.9,-8.2,4.0,3.2,6.0,-1.4,
O=C1CN=C(c2cc([N+](=O)[O-])ccc2Cl)c2cc([N+](=O)[O-])ccc2N1,2.2,1.4,2.4,-0.3,4.3,0.9,
O=C(O)c1ccc2c(c1)C1C(Cl)C(Sc3ccccc3[N+](=O)[O-])CC1C(c1cccc([N+](=O)[O-])c1)N2 (configuration not stated),x,2.6,x,x,1.6,21.1,
SMILES,MCL1-BIM inh,Keap1-Nrf2 PPI,BCLXL inh,GLD-1 RNA inh,eLon inh,LANA DNA inh,others
Cc1cccc(-n2c(O)c(/C=C/C=Nc3ccccc3)c(=O)[nH]c2=O)c1,-236.1,-122.4,-127.9,-206.0,i,-18.2,
CC12CCC(O)CC1CCC1C2CCC2(C)C(C(=O)CO)CCC12 (configuration not stated),x,x,x,x,-10.8,x,
Cc1cc(C)cc(-n2c(O)c(C=Nc3ccc(N4CCOCC4)cc3)c(=O)[nH]c2=S)c1,-26.8,-7.6,-17.3,-5.6,-26.7,-0.5,
O=c1[nH]c(=S)n(-c2ccc(Br)cc2)c(O)c1C=Nc1ccc(N2CCOCC2)cc1,+,-3.0,170.1*,-18.8,-48.4,-1.3,Bcl-xL conf=+;MCL1 inh confirm=+
CC(C)(O)[C@H]1O[C@H]2CC[C@@]3(C)[C@@](O)(CC[C@H]4Cc5c([nH]c6ccccc56)[C@@]43C)C2=CC1=O,100.1*,x,82.6*,74.2*,x,x,Bcl-xL conf=59.8*;MCL1 inh confirm=76.1*
CN(C)C1C(=O)C(C(N)=O)=C(O)C2(O)C(=O)C3=C(O)c4c(O)cccc4C(C)(O)C3CC12 (configuration not stated),62.1*,-4.0,30.3*,8.9,7.3,10.3,Bcl-xL conf=14.2;MCL1 inh confirm=20.2
COC(=O)C1=C(c2ccc(F)cc2F)C[C@@H]2CC[C@H]1N2C(=O)NCCOc1ccccc1,119.1*,-1.5,10.9,12.6,11.9,2.6,Bcl-xL conf=5.8;MCL1 inh confirm=0.0
CN(C)[C@@H]1C(=O)C(C(N)=O)=C(O)[C@@]2(O)C(=O)C3=C(O)c4c(O)ccc(Cl)c4[C@@](C)(O)C3C[C@@H]12 (some centres not stated),x,-5.4,x,x,-18.6,8.2,
CN(C)[C@@H]1C(=O)C(C(N)=O)=C(O)[C@@]2(O)C(=O)C3=C(O)c4c(O)cccc4[C@@](C)(O)C3[C@H](O)C12 (some centres not stated),+,-7.0,153.0*,76.5*,70.6,72.3*!,Bcl-xL conf=37.5*;MCL1 inh confirm=86.9*
CCOP(=O)(OCC)C(O)c1ccc(OC)c(OC)c1 (configuration not stated),48.8*,0.0,33.6*,21.8,-2.2,-0.9,

# Bioassay records: PubChem BioAssay, several laboratories
